# The supplement of paper PMC8728848
# This is one part of a sample in which the strongest signals are shown more often than they occur.
# What was measured:
# Experiment in all cases: glycan array binding signal (z-score within array); higher = stronger binding
# Conditions in all cases: glycan notation: IUPAC condensed, linker removed
# Fuc(a1-2)Gal(b1-3)GlcNAc = biological target: Fuc(a1-2)Gal(b1-3)GlcNAc
# Method in brief: (§1)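 The Consortium for Functional Glycomics database supplied 3228 glycan arrays, of which those lacking an available protein sequence were dropped. The binding signal, a within-array Z-score, was averaged across arrays of the same protein sequence and across linkers. Negative scores can be read as non-binding.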
# [1] = biological target: Fuc(a1-2)Gal(b1-3)GlcNAc(b1-3)Gal(b1-4)Glc
# Method in brief: as §1
# [2] = biological target: Fuc(a1-2)Gal(b1-3)[Fuc(a1-4)]GlcNAc
# Method in brief: as §1
# [3] = biological target: Fuc(a1-2)Gal(b1-4)GlcNAc(b1-2)Man(a1-3)[Fuc(a1-2)Gal(b1-4)GlcNAc(b1-2)Man(a1-6)]Man(b1-4)GlcNAc(b1-4)GlcNAc
# Method in brief: as §1
# [4] = biological target: Fuc(a1-2)Gal(b1-4)[Fuc(a1-3)]GlcNAc
# Method in brief: as §1
# [5] = biological target: Fuc(a1-2)[GalNAc(a1-3)]Gal(b1-3)GlcNAc
# Method in brief: as §1
# [6] = biological target: Gal(a1-3)Gal(b1-3)[Fuc(a1-4)]GlcNAc(b1-2)Man(a1-3)[Gal(a1-3)Gal(b1-3)[Fuc(a1-4)]GlcNAc(b1-2)Man(a1-6)]Man(b1-4)GlcNAc(b1-4)GlcNAc
# Method in brief: as §1
# [7] = biological target: Gal(a1-3)Gal(b1-4)[Fuc(a1-3)]GlcNAc
# Method in brief: as §1
# [8] = biological target: Gal(a1-4)Gal(b1-4)GlcNAc(b1-2)Man(a1-3)[Gal(a1-4)Gal(b1-4)GlcNAc(b1-2)Man(a1-6)]Man(b1-4)GlcNAc(b1-4)GlcNAc
# Method in brief: as §1
# Gal(b1-2)Gal = biological target: Gal(b1-2)Gal
# Method in brief: as §1
# [9] = biological target: Gal(b1-3)GalNAc(b1-4)[Neu5Ac(a2-3)]Gal(b1-4)Glc
# Method in brief: as §1
# [10] = biological target: Gal(b1-3)GlcNAc(b1-3)Gal(b1-4)Glc
# Method in brief: as §1
# [11] = biological target: Gal(b1-3)GlcNAc(b1-3)Gal(b1-4)[Fuc(a1-3)]GlcNAc(b1-6)[Gal(b1-3)GlcNAc(b1-3)]Gal(b1-4)Glc
# Method in brief: as §1
# [12] = biological target: Gal(b1-3)[Fuc(a1-4)]GlcNAc
# Method in brief: as §1
# [13] = biological target: Gal(b1-3)[Fuc(a1-4)]GlcNAc(b1-2)Man(a1-3)[Gal(b1-3)[Fuc(a1-4)]GlcNAc(b1-2)Man(a1-6)]Man(b1-4)GlcNAc(b1-4)GlcNAc
# Method in brief: as §1
# [14] = biological target: Gal(b1-3)[Fuc(a1-4)]GlcNAc(b1-2)Man(a1-3)[Gal(b1-3)[Fuc(a1-4)]GlcNAc(b1-2)Man(a1-6)]Man(b1-4)GlcNAc(b1-4)[Fuc(a1-6)]GlcNAc
# Method in brief: as §1
# [15] = biological target: Gal(b1-4)GlcNAc(b1-2)Man(a1-3)[Gal(b1-4)GlcNAc(b1-2)Man(a1-6)]Man(b1-4)GlcNAc(b1-4)GlcNAc
# Method in brief: as §1
# [16] = biological target: GalNAc(b1-4)GlcNAc(b1-2)Man(a1-3)[GalNAc(b1-4)GlcNAc(b1-2)Man(a1-6)]Man(b1-4)GlcNAc(b1-4)GlcNAc
# Method in brief: as §1
# [17] = biological target: GlcNAc(b1-3)Gal(b1-4)GlcNAc(b1-3)Gal(b1-4)GlcNAc
# Method in brief: as §1
# Kdn(a2-3)Gal(b1-4)Glc = biological target: Kdn(a2-3)Gal(b1-4)Glc
# Method in brief: as §1
# [18] = biological target: Man(a1-2)Man(a1-2)Man(a1-6)[Man(a1-3)]Man
# Method in brief: as §1
# [19] = biological target: Neu5Ac(a2-3)Gal(b1-3)GlcNAc6S
# Method in brief: as §1
# [20] = biological target: Neu5Ac(a2-3)Gal(b1-3)[Fuc(a1-4)]GlcNAc(b1-3)Gal(b1-4)[Fuc(a1-3)]GlcNAc
# Method in brief: as §1
# [21] = biological target: Neu5Ac(a2-3)Gal(b1-4)GlcNAc(b1-3)Gal(b1-4)GlcNAc
# Method in brief: as §1
# [22] = biological target: Neu5Ac(a2-6)Gal(b1-4)GlcNAc(b1-3)Gal(b1-4)GlcNAc(b1-3)Gal(b1-4)GlcNAc
# Method in brief: as §1
# Neu5Ac(a2-6)GalNAc = biological target: Neu5Ac(a2-6)GalNAc
# Method in brief: as §1
# [23] = biological target: Neu5Ac9Ac(a2-3)Gal(b1-4)GlcNAc
# Method in brief: as §1
binder,measurement,setting,value
"SLP (Clostridium difficile), Q183M8 (protein) MATTGTQGYTVVKNDWKKAVKQLQDGLKDNSIGKITVSFNDGVVGEVAPKSANKKADRDAAAEKLYNLVNTQLDKLGDGDYVDFSVDYNLENKIITNQADAEAIVTKLNSLNEKTLIDIATKDTFGMVSKTQDSEGKNVAATKALKVKDVATFGLKSGGSEDTGYVVEMKAGAVEDKYGKVGDSTAGIAINLPSTGLEYAGKGTTIDFNKTLKVDVTGGSTPSAVAVSGFVTKDDTDLAKSGTINVRVINAKEESIDIDASSYTSAENLAKRYVFDPDEISEAYKAIVALQNDGIESNLVQLVNGKYQVIFYPEGKRLETKSLEHHHHHH",glycan array binding signal (z-score),Fuc(a1-2)Gal(b1-3)GlcNAc,-0.17
same,glycan array binding signal (z-score),[1],3.53
same,glycan array binding signal (z-score),[2],-0.18
same,glycan array binding signal (z-score),[3],3.46
same,glycan array binding signal (z-score),[4],-0.174
same,glycan array binding signal (z-score),[5],-0.175
same,glycan array binding signal (z-score),[6],12.1
same,glycan array binding signal (z-score),[7],-0.186
same,glycan array binding signal (z-score),[8],0.537
same,glycan array binding signal (z-score),Gal(b1-2)Gal,-0.185
same,glycan array binding signal (z-score),[9],-0.141
same,glycan array binding signal (z-score),[10],3.65
same,glycan array binding signal (z-score),[11],-0.152
same,glycan array binding signal (z-score),[12],-0.182
same,glycan array binding signal (z-score),[13],7.99
same,glycan array binding signal (z-score),[14],5.55
same,glycan array binding signal (z-score),[15],-0.173
same,glycan array binding signal (z-score),[16],6.19
same,glycan array binding signal (z-score),[17],-0.209
same,glycan array binding signal (z-score),Kdn(a2-3)Gal(b1-4)Glc,-0.2
same,glycan array binding signal (z-score),[18],-0.17
same,glycan array binding signal (z-score),[19],-0.167
same,glycan array binding signal (z-score),[20],-0.057
same,glycan array binding signal (z-score),[21],-0.18
same,glycan array binding signal (z-score),[22],-0.187
same,glycan array binding signal (z-score),Neu5Ac(a2-6)GalNAc,-0.177
same,glycan array binding signal (z-score),[23],-0.188
